We go through 54 compounds from ChEMBL document CHEMBL3988442, “University of Dundee, Small-Polar-MMV Screening Library” (2021).

The structures appear in SMILES notation. Screen size: about 48,000 compounds; about 13,000 (27%) showed an effect of 50% or more. The list shows a part of the results.

The assay relates to Wolbachia pipientis. Nature of the assay: Anti-Wolbachia Cell-Based Screen. The format is functional. Set-up: scale not given: in the data most compounds retested in dose-response had high values. As to conditions: 5 µM.
As for `COc1cccc2c1OCC(CNC(=O)CCn1cnnn1)C2` (centres undefined), the “Percent Effect” value turned out to be -3.423%.

As to `O=C(c1nnn(-c2ccccc2Cl)c1-c1ccccn1)N1CCSCC1`, the “Percent Effect” value is 5.989%.

Regarding `COc1ccc(C2=CCN(C(=O)CN(C)CC(N)=O)CC2)cc1`, the “Percent Effect” value is -8.253%.

Take `CC(=O)N1CCCCCC1C1CCN(Cc2nc(C3CC3)no2)CC1` (centres undefined): the “Percent Effect” value is listed as -6.899%.

In the case of `Cc1ccc(=O)n(CC2(O)CCN(Cc3c(F)cccc3F)CC2)n1`, the “Percent Effect” value came out at 89.56%.

With `CC(CNC(=O)c1ccc(Cl)cc1I)N1CCCC1` (centres undefined), the “Percent Effect” value was -14.44%.

In the case of `CCOC1COC2(CCN(Cc3cccnc3OC)CC2)C1.O=C(O)C(F)(F)F.O=C(O)C(F)(F)F` (centres undefined), the “Percent Effect” value was 97.13%.

For the compound `OCCN1CCN(CC(O)c2cc(Cl)ccc2Cl)CC1` (centres undefined), the “Percent Effect” value is -2.66%.

As for `Cc1csc([C@@H]2C[C@@H]3CCN(C(=O)c4cnccn4)C[C@H]3O2)n1`, the “Percent Effect” value was -0.1445%.

Turning to `Cc1noc(C)c1C(=O)NCC(C)N(C)C` (centres undefined), the “Percent Effect” value is listed as -3.203%.

For `CN(c1ncccc1CNS(=O)(=O)N1CCOCC1)C1CCCCC1`, the “Percent Effect” value is 1.985%.

For the compound `Cc1ccoc1C(=O)N1CCO[C@H]2[C@H](OCc3ccncc3)CC[C@@H]21`, the “Percent Effect” value was determined as 96.45%.

Take `COc1cc2nc(C)n(CC(=O)NCCCN(C)C)c(=O)c2cc1OC`: the “Percent Effect” value was 20.74%.

As to `CC(=O)N1CCC(N[C@@H]2CO[C@H](CNC(=O)C3CCCC3)[C@H]2O)CC1`, the “Percent Effect” value was -17.04%.

As to `CCCNC(=O)CCNC1CSCCc2ccccc21` (centres undefined), the “Percent Effect” value was -10.65%.

As to `O=C(Cc1ccccc1)N1CCn2cc(Cn3cncn3)nc2C1`, the “Percent Effect” value is listed as 14.97%.

With `O=C1N(c2cccc(F)c2)Cc2nc(=O)[nH]n21`, the “Percent Effect” value is recorded as -10.2%.

`CN(CCNc1ncc2c(n1)CCN2c1ccccc1)S(C)(=O)=O`: the “Percent Effect” value came out at 7.395%.

Turning to `O=C(O)C(F)(F)F.c1coc(CN2CCc3onc(Cn4cccc4)c3C2)c1`, the “Percent Effect” value was -0.2735%.

On to `CC(C(=O)NS(=O)(=O)Cc1cc(-c2ccccc2)no1)C1CC1` (centres undefined), for which the “Percent Effect” value is reported as -15.76%.

Turning to `Cn1cc(C(=O)N2CC[C@@H]3[C@@H]2CCN3Cc2cccc(C#N)c2)cn1.O=C(O)C(F)(F)F`, the “Percent Effect” value is reported as -1.669%.

With `Cc1noc(C(C)C)c1C(=O)NCC(c1cccs1)N(C)C` (centres undefined), the “Percent Effect” value was found to be 102.8%.

In the case of `CN(Cc1ccco1)C(=O)CN1CCCC1c1cccs1` (centres undefined), the “Percent Effect” value is reported as -12.25%.

Consider `Cc1cccc(NC(=O)c2ccc(-n3cncn3)nn2)n1`, for which the “Percent Effect” value is -9.734%.

In the case of `CC(C)Oc1ccc(CNC(=O)c2cc(C(N)=O)cs2)cc1F`, the “Percent Effect” value is reported as -0.429%.

Regarding `COCc1nccc(C2CCCN(Cc3cccc(F)c3)C2)n1` (centres undefined), the “Percent Effect” value is given as -13.68%.

Regarding `O=C1OCCC1N1CCN(c2ccccn2)CC1` (centres undefined), the “Percent Effect” value is 0.5958%.

With `CCOCC1c2c(ncn2C(C)C)CCN1C(=O)C1CC1` (centres undefined), the “Percent Effect” value is 9.389%.

`COCc1ccccc1C(=O)N1CCn2c(nnc2C(C)C)C1`: the “Percent Effect” value was 6.004%.

Regarding `COc1ccc(-c2noc(C3=NN(C)C(=O)CC3)n2)cc1OC`, the “Percent Effect” value is -3.216%.

Turning to `CCS(=O)(=O)N1CCCn2nnc(Cn3cccc3)c2C1`, the “Percent Effect” value is reported as 97.66%.

In the case of `CCc1nnc2n1CCN(C(=O)c1cnc(C3CC3)s1)C2`, the “Percent Effect” value was -2.147%.

For the compound `Cc1cc(NCCSc2nccn2C)n2nc(C)c(C)c2n1`, the “Percent Effect” value came out at 108.3%.

In the case of `Cn1nc2c(cc1=O)CN(CC(=O)Nc1ccc(Cl)cn1)CC2`, the “Percent Effect” value was -5.01%.

Consider `COc1cc(N2CCC3(CC2)CNC(=O)CO3)ncn1`, for which the “Percent Effect” value is 115.6%.

Regarding `CC(C)=CCS(=O)(=O)Cc1noc(CC(C)C)n1`, the “Percent Effect” value is -4.798%.

Turning to `O=C(c1ccco1)N1CC[C@H]2[C@H]1CCN2S(=O)(=O)C1CC1`, the “Percent Effect” value was -8.248%.

On to `CC(=O)N1C[C@H]2CCCN(Cc3ccc(C)o3)[C@H]2C1.O=C(O)C(F)(F)F`, for which the “Percent Effect” value was -21.55%.

Consider `Cc1ccc(N2CCCC(NCc3cccc4c3OCCO4)C2)nn1` (centres undefined), for which the “Percent Effect” value is 17.19%.

Turning to `CCN1CCC(NN2CCN(C)CC2)CC1`, the “Percent Effect” value is on record as 4.072%.

On to `COC(=O)c1ccc(CN2CCN(Cc3nc(C)no3)CC2)s1`, for which the “Percent Effect” value was 97.03%.

As for `O=C(Nc1ccc2c(c1)OC1(CCCCC1)O2)c1ccc(=O)[nH]n1`, the “Percent Effect” value is given as 13.01%.

Take `CC(=O)N1CCCC(C(=O)N2Cc3nc(C)n(C)c(=O)c3C2)C1` (centres undefined): the “Percent Effect” value is listed as 7.499%.

For the compound `CNC(=O)CCc1cccc(C2CCCN(c3cc(C)ncn3)C2)n1` (centres undefined), the “Percent Effect” value was found to be 97.41%.

As for `Cc1ncsc1CCCn1ccnc1-c1cc2n(n1)CCCNC2`, the “Percent Effect” value is listed as -0.1089%.

Regarding `Cc1cnccc1CN1CC[C@@](C)(O)[C@H](Oc2cccc(F)c2)C1`, the “Percent Effect” value stood at 113.3%.

In the case of `CCc1cnc(N2CC[C@H]3[C@@H]2CCC(=O)N3c2ccccc2)nc1.O=C(O)C(F)(F)F`, the “Percent Effect” value is given as 97.82%.

On to `O=C(NCCc1cc2nc(-c3ccncc3)ccn2n1)C1CC1`, for which the “Percent Effect” value came out at 124.8%.

As for `CCn1nc(C)c(CN(CCOC)C(=O)c2ccccc2N(C)C)c1C`, the “Percent Effect” value was -7.863%.

As for `COCCOc1ccc(NC(=O)C2CC(=O)N(C3CC3)C2)cn1` (centres undefined), the “Percent Effect” value was determined as 124.3%.

For `CC(C)N(C)S(=O)(=O)c1ccc2c(c1)CCN(C(=O)c1cccnn1)C2`, the “Percent Effect” value is on record as 105.4%.

`CN(C(=O)Nc1cccnc1)C1CCN(c2ccc(Cl)cc2)CC1`: the “Percent Effect” value came out at 102.5%.

`Cc1cccc2c1nc(COCC(=O)O)n2-c1cnc(N)cn1`: the “Percent Effect” value is given as 0.6066%.

Regarding `CS(=O)(=O)CCN1CCC(=Cc2ccccc2)CC1`, the “Percent Effect” value is 3.303%.
